# Measurements taken from article PMC7862700, “An all-to-all approach to the identification of sequence-specific readers for epigenetic DNA modifications on cytosine”.
# Columns and labels:
# Assay in all cases: DAPPL (digital affinity profiling via proximity ligation, sequencing); 10 mM Tris-HCl pH 7.5, 50 mM NaCl, 1 mM DTT, 4% glycerol, room temperature, 30 min; GST-TFs on glutathione beads, 16-mer random dsDNA library, 0.1% formaldehyde crosslink after washing; high values mean tight binding
# FLI1 = molecular target: T1, FLI1 (Homo sapiens, UniProt Q01543 1-452); conditions: protein: recombinant; tags: N-terminal GST; dsDNA, one strand shown
# T1 sequence: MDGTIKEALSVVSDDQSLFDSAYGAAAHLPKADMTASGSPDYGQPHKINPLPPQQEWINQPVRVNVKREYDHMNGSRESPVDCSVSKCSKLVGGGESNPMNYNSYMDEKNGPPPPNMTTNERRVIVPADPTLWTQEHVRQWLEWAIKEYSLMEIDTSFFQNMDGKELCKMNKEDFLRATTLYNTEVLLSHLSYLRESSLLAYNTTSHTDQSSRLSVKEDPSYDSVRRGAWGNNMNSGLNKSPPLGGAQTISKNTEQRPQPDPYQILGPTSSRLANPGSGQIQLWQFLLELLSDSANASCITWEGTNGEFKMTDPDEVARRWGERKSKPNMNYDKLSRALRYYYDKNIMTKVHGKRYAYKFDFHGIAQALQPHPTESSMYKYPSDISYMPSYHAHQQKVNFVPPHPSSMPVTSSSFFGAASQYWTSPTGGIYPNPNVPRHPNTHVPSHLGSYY
# Procedure, shortened: (§1)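 Human transcription factors fused to GST were expressed in yeast, captured on glutathione beads, given DNA barcodes and pooled with a GST-only negative control. Pools were incubated with 200 nmole of a 16-mer random double-stranded DNA library in Tris/NaCl/DTT/glycerol buffer at room temperature for 30 min. They were then washed, crosslinked with 0.1% formaldehyde, proximity-ligated (BsaI/T4 ligase, 1 h, 37 °C), PCR-amplified and sequenced on an Illumina NextSeq500. Binding signal is each 6-mer's read frequency for a factor divided by its frequency for the GST control.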
# ELK1 = molecular target: T2, ELK1 (Homo sapiens, UniProt P19419 1-428); conditions: protein: recombinant; tags: N-terminal GST; dsDNA, one strand shown
# T2 sequence: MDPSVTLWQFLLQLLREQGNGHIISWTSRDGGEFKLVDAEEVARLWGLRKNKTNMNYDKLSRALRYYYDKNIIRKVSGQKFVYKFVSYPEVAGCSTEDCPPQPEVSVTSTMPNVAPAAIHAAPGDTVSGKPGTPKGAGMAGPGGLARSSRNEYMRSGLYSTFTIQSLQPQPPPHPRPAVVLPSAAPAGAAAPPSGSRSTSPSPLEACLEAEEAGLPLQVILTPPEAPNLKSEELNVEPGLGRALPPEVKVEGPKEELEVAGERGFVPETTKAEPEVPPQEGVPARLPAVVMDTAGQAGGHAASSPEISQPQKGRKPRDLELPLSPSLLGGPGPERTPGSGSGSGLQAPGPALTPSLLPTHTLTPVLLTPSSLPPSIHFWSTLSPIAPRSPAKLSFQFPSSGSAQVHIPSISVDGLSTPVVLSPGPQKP
# Procedure, shortened: as §1
# GABPA = molecular target: T3, GABPA (Homo sapiens, UniProt Q06546 1-454); conditions: protein: recombinant; tags: N-terminal GST; dsDNA, one strand shown
# T3 sequence: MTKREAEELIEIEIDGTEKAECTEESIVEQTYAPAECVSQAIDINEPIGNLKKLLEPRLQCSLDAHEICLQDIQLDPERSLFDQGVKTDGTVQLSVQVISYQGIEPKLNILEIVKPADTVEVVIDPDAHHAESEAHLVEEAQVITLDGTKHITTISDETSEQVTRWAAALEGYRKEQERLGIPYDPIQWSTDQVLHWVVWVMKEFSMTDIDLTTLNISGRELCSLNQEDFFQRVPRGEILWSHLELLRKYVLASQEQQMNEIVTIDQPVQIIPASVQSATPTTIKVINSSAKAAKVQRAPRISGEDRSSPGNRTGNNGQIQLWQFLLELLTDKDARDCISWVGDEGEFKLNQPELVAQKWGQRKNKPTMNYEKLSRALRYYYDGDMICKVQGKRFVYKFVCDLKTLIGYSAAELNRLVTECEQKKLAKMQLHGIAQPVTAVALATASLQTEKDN
# Procedure, shortened: as §1
# ERG = molecular target: T4, ERG (Homo sapiens, UniProt P11308 1-479); conditions: protein: recombinant; tags: N-terminal GST; dsDNA, one strand shown
# T4 sequence: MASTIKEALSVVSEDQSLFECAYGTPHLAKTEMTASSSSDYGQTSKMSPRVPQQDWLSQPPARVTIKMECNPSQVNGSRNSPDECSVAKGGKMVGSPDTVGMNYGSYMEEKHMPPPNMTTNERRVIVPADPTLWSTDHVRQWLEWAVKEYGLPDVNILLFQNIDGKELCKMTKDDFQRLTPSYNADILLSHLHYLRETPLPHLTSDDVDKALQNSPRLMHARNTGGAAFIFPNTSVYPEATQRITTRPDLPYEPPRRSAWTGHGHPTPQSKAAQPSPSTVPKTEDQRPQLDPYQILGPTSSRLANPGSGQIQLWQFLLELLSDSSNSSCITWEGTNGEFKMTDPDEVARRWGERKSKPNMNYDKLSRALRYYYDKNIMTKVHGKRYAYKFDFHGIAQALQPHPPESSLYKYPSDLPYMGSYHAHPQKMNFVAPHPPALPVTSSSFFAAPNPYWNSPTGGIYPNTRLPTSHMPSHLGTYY
# Procedure, shortened: as §1
# ELF1 = ELF1 (Homo sapiens, UniProt P32519 1-619); conditions: protein: recombinant; tags: N-terminal GST; dsDNA, one strand shown
# Procedure, shortened: as §1
# EHF = molecular target: T5, EHF (Homo sapiens, UniProt Q9NZC4 1-300); conditions: protein: recombinant; tags: N-terminal GST; dsDNA, one strand shown
# T5 sequence: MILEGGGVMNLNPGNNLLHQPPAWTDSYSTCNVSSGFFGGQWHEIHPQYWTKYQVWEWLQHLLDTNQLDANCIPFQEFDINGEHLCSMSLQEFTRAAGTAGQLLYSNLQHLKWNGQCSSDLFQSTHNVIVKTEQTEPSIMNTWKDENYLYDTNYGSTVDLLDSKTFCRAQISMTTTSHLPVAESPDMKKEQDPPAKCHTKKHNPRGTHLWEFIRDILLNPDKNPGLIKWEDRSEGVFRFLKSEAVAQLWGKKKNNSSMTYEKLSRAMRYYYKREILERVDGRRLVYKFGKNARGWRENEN
# Procedure, shortened: as §1
# SPI1 = SPI1 (Homo sapiens, UniProt P17947 1-270); conditions: protein: recombinant; tags: N-terminal GST; dsDNA, one strand shown
# Procedure, shortened: as §1
# SPIB = SPIB (Homo sapiens, UniProt Q01892 1-262); conditions: protein: recombinant; tags: N-terminal GST; dsDNA, one strand shown
# Procedure, shortened: as §1
# ELK3 = molecular target: T6, ELK3 (Homo sapiens, UniProt P41970 1-407); conditions: protein: recombinant; tags: N-terminal GST; dsDNA, one strand shown
# T6 sequence: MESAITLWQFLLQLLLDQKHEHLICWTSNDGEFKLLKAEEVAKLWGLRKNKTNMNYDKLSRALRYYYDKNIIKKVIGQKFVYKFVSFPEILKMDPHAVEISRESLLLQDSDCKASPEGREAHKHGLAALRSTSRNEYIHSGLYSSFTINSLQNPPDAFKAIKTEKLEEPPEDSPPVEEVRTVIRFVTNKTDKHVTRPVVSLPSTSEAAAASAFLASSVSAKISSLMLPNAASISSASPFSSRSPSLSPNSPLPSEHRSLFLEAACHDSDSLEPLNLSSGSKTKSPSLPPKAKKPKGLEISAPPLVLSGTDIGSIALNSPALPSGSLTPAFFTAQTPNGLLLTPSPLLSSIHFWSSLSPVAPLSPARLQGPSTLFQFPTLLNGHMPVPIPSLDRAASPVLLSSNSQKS
# Procedure, shortened: as §1
# FEV = molecular target: T7, FEV (Homo sapiens, UniProt Q99581 1-238); conditions: protein: recombinant; tags: N-terminal GST; dsDNA, one strand shown
# T7 sequence: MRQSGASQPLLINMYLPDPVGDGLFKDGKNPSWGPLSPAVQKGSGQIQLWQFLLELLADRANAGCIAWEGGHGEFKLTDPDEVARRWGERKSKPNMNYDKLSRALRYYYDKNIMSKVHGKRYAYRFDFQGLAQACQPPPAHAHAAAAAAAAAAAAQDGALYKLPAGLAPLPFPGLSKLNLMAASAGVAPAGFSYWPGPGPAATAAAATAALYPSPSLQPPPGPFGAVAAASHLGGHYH
# Procedure, shortened: as §1
# ETV5 = ETV5 (Homo sapiens, UniProt P41161 1-510); conditions: protein: recombinant; tags: N-terminal GST; dsDNA, one strand shown
# Procedure, shortened: as §1
# HSF1 = HSF1 (Homo sapiens, UniProt Q00613 1-529); conditions: protein: recombinant; tags: N-terminal GST; chain copies: 3; dsDNA, one strand shown
# Procedure, shortened: as §1
# SPIC = molecular target: T8, SPIC (Homo sapiens, UniProt Q8N5J4 1-248); conditions: protein: recombinant; tags: N-terminal GST; dsDNA, one strand shown
# T8 sequence: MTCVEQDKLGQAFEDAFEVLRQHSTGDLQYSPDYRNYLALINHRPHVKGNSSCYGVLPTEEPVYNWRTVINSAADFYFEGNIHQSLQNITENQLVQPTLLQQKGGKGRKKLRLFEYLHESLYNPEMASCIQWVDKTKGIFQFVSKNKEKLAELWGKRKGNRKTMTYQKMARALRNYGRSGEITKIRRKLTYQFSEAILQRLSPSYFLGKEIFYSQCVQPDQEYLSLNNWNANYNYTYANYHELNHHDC
# Procedure, shortened: as §1
# ELF4 = ELF4 (Homo sapiens, UniProt Q99607 1-663); conditions: protein: recombinant; tags: N-terminal GST; dsDNA, one strand shown
# Procedure, shortened: as §1
# ELK4 = molecular target: T9, ELK4 (Homo sapiens, UniProt P28324-2 1-405); conditions: protein: recombinant; tags: N-terminal GST; dsDNA, one strand shown
# T9 sequence: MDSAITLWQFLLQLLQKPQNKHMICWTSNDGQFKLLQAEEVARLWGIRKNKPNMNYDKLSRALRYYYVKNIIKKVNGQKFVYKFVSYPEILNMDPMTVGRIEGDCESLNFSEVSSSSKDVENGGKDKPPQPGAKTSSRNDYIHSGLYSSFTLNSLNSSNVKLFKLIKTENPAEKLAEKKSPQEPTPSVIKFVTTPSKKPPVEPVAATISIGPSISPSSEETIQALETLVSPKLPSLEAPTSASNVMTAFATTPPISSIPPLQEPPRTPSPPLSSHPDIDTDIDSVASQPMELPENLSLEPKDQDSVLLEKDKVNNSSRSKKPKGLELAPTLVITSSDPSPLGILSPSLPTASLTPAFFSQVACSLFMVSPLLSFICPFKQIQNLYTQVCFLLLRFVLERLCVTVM
# Procedure, shortened: as §1
# ETV2 = molecular target: T10, ETV2 (Homo sapiens, UniProt O00321 1-342); conditions: protein: recombinant; tags: N-terminal GST; dsDNA, one strand shown
# T10 sequence: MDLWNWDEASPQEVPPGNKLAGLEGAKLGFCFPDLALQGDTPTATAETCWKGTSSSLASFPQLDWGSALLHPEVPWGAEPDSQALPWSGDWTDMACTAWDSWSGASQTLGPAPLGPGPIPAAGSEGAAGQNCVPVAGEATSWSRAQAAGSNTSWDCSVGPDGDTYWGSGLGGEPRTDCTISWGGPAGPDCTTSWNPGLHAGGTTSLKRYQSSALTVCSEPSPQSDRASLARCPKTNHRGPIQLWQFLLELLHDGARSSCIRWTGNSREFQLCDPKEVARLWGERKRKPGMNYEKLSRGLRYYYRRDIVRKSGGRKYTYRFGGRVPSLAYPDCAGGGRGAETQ
# Procedure, shortened: as §1
# ELF3 = molecular target: T11, ELF3 (Homo sapiens, UniProt P78545 1-371); conditions: protein: recombinant; tags: N-terminal GST; dsDNA, one strand shown
# T11 sequence: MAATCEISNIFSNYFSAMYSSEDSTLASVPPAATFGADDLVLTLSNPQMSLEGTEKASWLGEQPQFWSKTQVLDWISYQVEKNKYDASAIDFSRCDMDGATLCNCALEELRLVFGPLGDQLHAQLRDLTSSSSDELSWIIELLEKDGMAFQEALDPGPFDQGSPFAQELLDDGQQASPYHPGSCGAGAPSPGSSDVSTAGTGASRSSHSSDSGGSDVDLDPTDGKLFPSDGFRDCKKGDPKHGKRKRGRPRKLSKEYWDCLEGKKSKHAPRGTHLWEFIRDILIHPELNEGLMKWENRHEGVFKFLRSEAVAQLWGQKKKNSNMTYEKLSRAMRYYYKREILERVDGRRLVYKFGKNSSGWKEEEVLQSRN
# Procedure, shortened: as §1
# CRX = CRX (Homo sapiens, UniProt O43186 1-299); conditions: protein: recombinant; tags: N-terminal GST; dsDNA, one strand shown
# Procedure, shortened: as §1
# ETV1 = ETV1 (Homo sapiens, UniProt P50549 1-477); conditions: protein: recombinant; tags: N-terminal GST; dsDNA, one strand shown
# Procedure, shortened: as §1
# Sequence of ELF4 (Q99607 whole entry): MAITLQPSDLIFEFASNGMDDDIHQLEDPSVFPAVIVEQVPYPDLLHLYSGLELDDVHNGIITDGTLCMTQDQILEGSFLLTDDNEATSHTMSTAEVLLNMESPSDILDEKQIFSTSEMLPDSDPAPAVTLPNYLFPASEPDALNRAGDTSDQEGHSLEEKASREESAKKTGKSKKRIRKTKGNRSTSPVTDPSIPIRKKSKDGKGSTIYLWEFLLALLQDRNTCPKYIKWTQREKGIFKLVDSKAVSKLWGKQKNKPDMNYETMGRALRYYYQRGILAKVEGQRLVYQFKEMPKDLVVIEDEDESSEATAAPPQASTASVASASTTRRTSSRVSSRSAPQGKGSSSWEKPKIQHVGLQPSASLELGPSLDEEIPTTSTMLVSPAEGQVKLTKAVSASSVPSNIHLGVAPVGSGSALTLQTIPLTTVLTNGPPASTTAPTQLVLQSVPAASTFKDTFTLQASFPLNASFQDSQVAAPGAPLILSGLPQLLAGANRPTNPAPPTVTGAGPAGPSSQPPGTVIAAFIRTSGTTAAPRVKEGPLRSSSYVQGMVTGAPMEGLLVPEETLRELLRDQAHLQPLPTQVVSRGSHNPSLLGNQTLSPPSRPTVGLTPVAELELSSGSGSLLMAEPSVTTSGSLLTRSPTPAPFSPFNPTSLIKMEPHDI
# Sequence of SPIB (Q01892 whole entry): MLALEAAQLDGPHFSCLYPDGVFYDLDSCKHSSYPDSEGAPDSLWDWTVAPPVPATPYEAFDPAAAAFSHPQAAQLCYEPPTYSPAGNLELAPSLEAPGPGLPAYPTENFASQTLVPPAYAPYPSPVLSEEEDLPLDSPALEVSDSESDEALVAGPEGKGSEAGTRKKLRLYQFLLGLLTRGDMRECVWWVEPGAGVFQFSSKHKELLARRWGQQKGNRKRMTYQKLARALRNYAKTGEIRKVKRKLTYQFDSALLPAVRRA
# Sequence of CRX (O43186 whole entry): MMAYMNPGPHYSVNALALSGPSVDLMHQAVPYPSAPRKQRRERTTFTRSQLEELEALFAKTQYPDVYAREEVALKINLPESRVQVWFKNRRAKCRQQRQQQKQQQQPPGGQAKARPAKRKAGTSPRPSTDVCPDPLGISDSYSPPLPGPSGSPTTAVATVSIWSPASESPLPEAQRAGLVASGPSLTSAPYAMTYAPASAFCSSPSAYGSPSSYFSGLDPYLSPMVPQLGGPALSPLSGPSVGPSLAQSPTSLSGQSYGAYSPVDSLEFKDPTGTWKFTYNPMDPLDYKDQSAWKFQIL
# Sequence of ETV5 (P41161 whole entry): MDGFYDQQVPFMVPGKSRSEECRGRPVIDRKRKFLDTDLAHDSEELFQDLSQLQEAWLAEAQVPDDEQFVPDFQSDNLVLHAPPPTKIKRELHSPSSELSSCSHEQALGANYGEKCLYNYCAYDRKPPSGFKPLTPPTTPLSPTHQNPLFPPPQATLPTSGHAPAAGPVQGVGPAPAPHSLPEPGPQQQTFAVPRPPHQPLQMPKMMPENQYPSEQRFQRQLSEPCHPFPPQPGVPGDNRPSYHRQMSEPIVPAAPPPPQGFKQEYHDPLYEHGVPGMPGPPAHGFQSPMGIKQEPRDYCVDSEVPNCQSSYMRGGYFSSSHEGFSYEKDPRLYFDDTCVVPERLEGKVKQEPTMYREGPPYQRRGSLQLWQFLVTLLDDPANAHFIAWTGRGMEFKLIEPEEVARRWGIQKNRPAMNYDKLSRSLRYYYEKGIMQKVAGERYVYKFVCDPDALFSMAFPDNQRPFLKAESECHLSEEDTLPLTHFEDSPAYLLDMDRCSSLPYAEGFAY
# Sequence of ETV1 (P50549 whole entry): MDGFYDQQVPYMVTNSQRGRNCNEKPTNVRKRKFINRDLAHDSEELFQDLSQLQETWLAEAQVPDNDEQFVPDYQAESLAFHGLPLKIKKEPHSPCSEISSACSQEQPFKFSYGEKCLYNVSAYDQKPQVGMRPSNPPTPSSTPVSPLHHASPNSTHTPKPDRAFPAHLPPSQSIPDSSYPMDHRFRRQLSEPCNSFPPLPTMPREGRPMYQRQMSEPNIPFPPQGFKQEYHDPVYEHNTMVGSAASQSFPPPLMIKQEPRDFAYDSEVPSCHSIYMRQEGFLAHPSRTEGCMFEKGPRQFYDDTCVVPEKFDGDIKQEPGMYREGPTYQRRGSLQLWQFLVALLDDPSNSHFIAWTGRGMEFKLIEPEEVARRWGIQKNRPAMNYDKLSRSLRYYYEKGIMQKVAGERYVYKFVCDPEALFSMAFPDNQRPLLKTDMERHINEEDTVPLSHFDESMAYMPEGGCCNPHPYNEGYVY
# Sequence of HSF1 (Q00613 whole entry): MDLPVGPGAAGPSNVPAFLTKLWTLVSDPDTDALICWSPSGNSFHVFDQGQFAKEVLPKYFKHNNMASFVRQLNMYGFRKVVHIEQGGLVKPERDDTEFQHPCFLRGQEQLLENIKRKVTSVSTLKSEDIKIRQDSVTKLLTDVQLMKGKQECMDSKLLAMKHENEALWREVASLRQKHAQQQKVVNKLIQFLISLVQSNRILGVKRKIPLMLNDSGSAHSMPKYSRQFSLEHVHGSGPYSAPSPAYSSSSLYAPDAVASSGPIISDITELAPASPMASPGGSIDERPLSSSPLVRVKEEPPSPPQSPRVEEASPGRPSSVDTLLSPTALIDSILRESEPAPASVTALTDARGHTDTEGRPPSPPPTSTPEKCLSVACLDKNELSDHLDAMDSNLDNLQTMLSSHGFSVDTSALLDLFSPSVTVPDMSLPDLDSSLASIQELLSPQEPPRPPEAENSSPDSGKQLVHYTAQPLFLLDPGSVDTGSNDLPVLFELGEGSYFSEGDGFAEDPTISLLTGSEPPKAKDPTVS
# Sequence of ELF1 (P32519 whole entry): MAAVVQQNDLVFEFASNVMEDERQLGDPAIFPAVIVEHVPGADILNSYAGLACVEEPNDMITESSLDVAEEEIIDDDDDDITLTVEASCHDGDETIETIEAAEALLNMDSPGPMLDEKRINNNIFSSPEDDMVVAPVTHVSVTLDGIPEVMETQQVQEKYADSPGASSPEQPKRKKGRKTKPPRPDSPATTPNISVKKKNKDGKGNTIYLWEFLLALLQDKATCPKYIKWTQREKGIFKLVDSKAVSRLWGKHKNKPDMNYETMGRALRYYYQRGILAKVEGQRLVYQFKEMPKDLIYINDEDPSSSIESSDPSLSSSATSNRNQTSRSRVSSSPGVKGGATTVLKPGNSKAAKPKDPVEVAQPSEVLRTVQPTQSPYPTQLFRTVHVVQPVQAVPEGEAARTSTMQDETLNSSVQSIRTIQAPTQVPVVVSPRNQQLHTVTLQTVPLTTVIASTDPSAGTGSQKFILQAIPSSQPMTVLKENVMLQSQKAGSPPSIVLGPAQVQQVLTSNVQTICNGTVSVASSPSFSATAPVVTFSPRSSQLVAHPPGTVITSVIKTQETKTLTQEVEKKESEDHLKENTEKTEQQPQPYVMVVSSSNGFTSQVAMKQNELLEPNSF
sequence,measurement,setting,value
ATGACT,binding signal,FLI1,"1.5 fold enrichment (6-mer frequency, TF over GST control)"
same,binding signal,ELK1,"1.42 fold enrichment (6-mer frequency, TF over GST control)"
same,binding signal,GABPA,"1.39 fold enrichment (6-mer frequency, TF over GST control)"
same,binding signal,ERG,"1.44 fold enrichment (6-mer frequency, TF over GST control)"
same,binding signal,ELF1,"1.42 fold enrichment (6-mer frequency, TF over GST control)"
same,binding signal,EHF,"1.35 fold enrichment (6-mer frequency, TF over GST control)"
same,binding signal,SPI1,"1.51 fold enrichment (6-mer frequency, TF over GST control)"
same,binding signal,SPIB,"1.52 fold enrichment (6-mer frequency, TF over GST control)"
same,binding signal,ELK3,"1.33 fold enrichment (6-mer frequency, TF over GST control)"
same,binding signal,FEV,"1.4 fold enrichment (6-mer frequency, TF over GST control)"
same,binding signal,ETV5,"1.43 fold enrichment (6-mer frequency, TF over GST control)"
same,binding signal,HSF1,"1.21 fold enrichment (6-mer frequency, TF over GST control)"
same,binding signal,SPIC,"1.47 fold enrichment (6-mer frequency, TF over GST control)"
same,binding signal,ELF4,"1.41 fold enrichment (6-mer frequency, TF over GST control)"
same,binding signal,ELK4,"1.39 fold enrichment (6-mer frequency, TF over GST control)"
same,binding signal,ETV2,"1.41 fold enrichment (6-mer frequency, TF over GST control)"
same,binding signal,ELF3,"1.46 fold enrichment (6-mer frequency, TF over GST control)"
same,binding signal,CRX,"1.25 fold enrichment (6-mer frequency, TF over GST control)"
same,binding signal,ETV1,"1.36 fold enrichment (6-mer frequency, TF over GST control)"
